Compound activity from PubChem.
The list is not random: actives were taken first. Their share in the collection is about 0.24%.
NPYLR7 ag – activates Aedes aegypti NPYLR7 receptor; HEK293T NPYLR7/Galpha15, GCaMP6s calcium fluorescence; activation, % at 10 µM; hit rate 0.15% among 270,000; AID 1259423; in the data active = activation above about 40%;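 also: 0% = vehicle and 100% = reference agonist at the receptor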
mcGAS inh – mouse cGAS inhibition by luminescence | inhibition, % at 12.5 µM | hit rate 0.15% among 160,000 | Q8C6L5 | recombinant cGAS, Kinase-Glo ATP depletion luminescence;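 also: 0% = negative control wells and 100% = reference inhibitor with no enzyme activity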
hcGAS lum – human cGAS inhibition | AID 1259398 | inhibition, % at 12.5 µM | hit rate 0.081% among 290,000 | recombinant h-cGAS, ATP depletion, Kinase-Glo luminescence | Q8N884;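 also: 0% = vehicle reaction and 100% = reaction without DNA for no activity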
Target sequence (Q8N884 whole entry, looked up): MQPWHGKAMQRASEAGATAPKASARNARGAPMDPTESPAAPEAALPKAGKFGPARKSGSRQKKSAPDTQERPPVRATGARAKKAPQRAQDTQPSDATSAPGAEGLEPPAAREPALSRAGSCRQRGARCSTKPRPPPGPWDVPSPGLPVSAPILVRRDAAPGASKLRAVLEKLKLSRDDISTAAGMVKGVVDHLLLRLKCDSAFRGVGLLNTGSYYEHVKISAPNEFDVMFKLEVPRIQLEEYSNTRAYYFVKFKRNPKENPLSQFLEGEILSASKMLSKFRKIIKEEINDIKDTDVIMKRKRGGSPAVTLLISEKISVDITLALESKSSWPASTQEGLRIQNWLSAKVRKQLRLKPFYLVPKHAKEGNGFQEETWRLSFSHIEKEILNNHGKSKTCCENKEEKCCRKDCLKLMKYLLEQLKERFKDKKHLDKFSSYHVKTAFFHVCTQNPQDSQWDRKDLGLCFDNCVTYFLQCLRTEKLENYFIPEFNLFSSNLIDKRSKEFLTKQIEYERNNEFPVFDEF
Starred values were filed as active, the others as inactive; . = not tested or not shown; ! = repeats disagree. Rule as the data show it, unless noted: active = inhibition above about 40%; inactive = the rest.

SMILES	NPYLR7 ag	mcGAS inh	hcGAS lum
COc1cccc2c1C(=O)c1c(O)c3c(c(O)c1C2=O)C[C@@](O)(C(C)=O)C[C@@H]3O[C@H]1C[C@H](N)[C@H](O)[C@H](C)O1	-2	.	60*!
Cc1cc(C=O)c(C)n1-c1ccc(Cl)c(C(F)(F)F)c1	0	.	-7
CCc1c(C)sc(NC(=O)c2c(-c3c(Cl)cccc3Cl)noc2C)c1C#N	6	-5	-5
OC(COc1ccc(Cl)cc1Cl)CSc1nnnn1C1CC1 (configuration not stated)	.	.	-14
Cc1cccnc1[C@H](C)NC(=O)C1(S(=O)(=O)c2ccccc2)CC1	0	-16	-4
Cc1ccccc1C(c1ncccc1C)N(C)C(=O)C1CCN(CCN2CCOCC2)CC1 (configuration not stated)	2	.	1
O=C(NCCN1C(=O)SC(=Cc2cccs2)C1=O)C1CCCC1	2	-5	-3
N#CC1C(=N)SC(=N)C(C#N)C1c1cccs1 (configuration not stated)	27	70*	74*
CC(C)=CCCC1(C)C=Cc2c(O)c3c(c(CC=C(C)C)c2O1)OC12C(=CCCC1C(C)(C)O[C@@]2(C/C=C(\C)C(=O)O)C(=O)O)C3=O (some centres not stated)	.	58*	68*
CCc1ccccc1C(=O)N1CC[C@H](O)[C@@H](O)C1	29	-16	-6
O=C1NC(=NS(=O)(=O)c2ccccc2)SC1=Cc1cc([N+](=O)[O-])ccc1O	61*	75*	35
Cc1ccc2sc(N(Cc3ccccn3)C(=O)C3=COCCO3)nc2c1C	1	-13	-12
COC(=O)C1=C(C)NC(=O)NC1c1ccccc1[N+](=O)[O-] (configuration not stated)	-1	-2	-1
CC(C)Oc1ccc(S(=O)(=O)N2CCCCC2)cc1NC(=O)CCl	-11	.	-9
CN1C=CC(=C/C=C2/C=Nc3ccccc32)C=C1	54*	-2	1
COC(=O)c1ccc(Cn2ncc(Cl)c(Cl)c2=O)o1	13	-3	-2
OC[C@H]1O[C@@H](n2cnc3c(NCc4ccco4)ncnc32)[C@H](O)[C@@H]1O	7	-4	-2
CC(C)Cc1noc(CN(C)Cc2ncccc2C(=O)O)n1	.	-9	-4
COc1cc(C=NN2C(=O)CSC2=S)cc(Br)c1O	20	-2	-10
Nc1ccc(Oc2ccc([N+](=O)[O-])cc2)cc1	-11	.	1
O=C1c2ccc(-c3nc4ccccc4c(=O)o3)cc2C(=O)N1c1ccc(Br)cc1	4	-2	-3
CCC(C)N1CCC2(CC1)N=c1c(c3c4c5c(C)c(O)c3c(O)c1=NC(=O)/C(C)=C/C=C/[C@H](C)[C@H](O)[C@@H](C)[C@@H](O)[C@@H](C)[C@H](OC(C)=O)[C@H](C)[C@@H](OC)/C=C/O[C@@](C)(O5)C4=O)N2 (some centres not stated)	25	.	-10
Oc1cc(O)c2c(c1)O[C@H](c1ccc(O)c(O)c1)[C@H](O)C2	-19	.	19
CC(C)n1ncc2cc(NC(=O)C3CC(=O)N(Cc4ccccc4)C3)cnc21 (configuration not stated)	-6	-9	-8
O=C1c2ccc(O)c(O)c2C(=O)c2c(O)ccc(O)c21	.	79*	47*
SMILES	NPYLR7 ag	mcGAS inh	hcGAS lum
Nn1c(O)c(C2=c3cc([N+](=O)[O-])ccc3=NC2=O)sc1=S	1	.	-4
COc1ccc(CCNC(=O)c2cc(-c3ccc(Cl)cc3)n(-c3ccc4c(c3)OCO4)c2C)cc1OC	0	-2	3
Cc1cc(F)ccc1Oc1cc(N(CCN(C)C)Cc2ccccc2)ncn1	0	-5	-6
Nc1cccc(NC(=O)c2cccc(S(=O)(=O)Nc3cccc(N)c3)c2)c1	12	-4	-3
C[C@@H]1OC(O[C@H]2[C@H](OC(=O)[C@]34CCC(C)(C)CC3C3=CCC5[C@@]6(C)CC[C@H](OC7O[C@@H](C)[C@H](O[C@@H]8OC[C@@H](O)[C@H](O)[C@H]8O)[C@@H](O)[C@H]7O)C(C)(C)C6CC[C@@]5(C)[C@]3(C)CC4O)OC[C@H](O)[C@H]2O)[C@H](O)[C@H](O)[C@H]1O[C@@H]1O[C@H](CO)[C@@H](O)[C@H](O)[C@H]1O (some centres not stated)	54*	.	-1
CC(C#N)c1cccc(C(=O)N2CCOC(COCc3ccc(F)cc3Cl)C2)c1 (configuration not stated)	9	-6	-9
O=C(O)CN(CC(=O)O)Cc1cc2c(-c3ccccc3C(=O)O)c3cc(CN(CC(=O)O)CC(=O)O)c(=O)cc-3oc2cc1O	.	-1	-3
Cc1ccc(CNC(=O)c2c(C)noc2-c2ccccc2Cl)o1	-1	2	1
O=c1[nH]c2ccc(Cl)cc2o1	7	.	-4
CCN1CCc2c(sc(NC(=O)c3ccc(OC)cc3)c2-c2nc3ccccc3s2)C1	10	-3	0
Cc1cc(=O)n2[nH]cc(-c3ccccc3Cl)c2n1	3	26	46*
Nc1ccc2oc(=O)[nH]c2c1	2	-6	-9
COc1cccc(-n2c(O)c(C=Nc3cc(OC)ccc3OC)c3ccccc3c2=O)c1	52*	-6	-3
CNC(=O)CSc1nc2c(-c3ccccc3)c(C)nn2c(=O)[nH]1	7	-3	55*
COc1ccc(N=Cc2c(O)n(-c3ccccc3)c(=O)c3ccccc23)c(OC)c1	-3	-6	-5
COc1cccc(NC(=O)Cn2c(-c3nnc(C(C)C)o3)cc3ccccc32)c1	0	-9	-5
COC(=O)C(C(C)=N)=C(O)CCl	-1	-6	-8
N#C/C(=C\c1ccc(O)c(O)c1)C(=O)Nc1ccccc1	147*	3	17
COc1ccc(OC)c(/C=C2\Oc3c(ccc4c3CN(CC3CCCO3)CO4)C2=O)c1 (configuration not stated)	12	-4	-5
CC(C)Oc1ccc(S(=O)(=O)N2CCCCC2)cc1NC(=O)CSc1nncn1C1CC1	-4	56*	-1
CCOc1cc(C=C2SC(=S)N(c3ccc(OC)cc3)C2=O)ccc1O	-4	-6	-7
N#CC=CN1CCc2ccccc2C1	1	.	-3
CC(C)COC(=NCCN1CCCCC1)NC(=O)c1cccs1	12	-6	-5
O=C1NC(=S)SC1=Cc1c(F)cccc1Cl	-3	.	48*
O=C(c1ccc2cccc(F)c2n1)N1CCCC(O)(CO)CC1 (configuration not stated)	3	-12	-9
SMILES	NPYLR7 ag	mcGAS inh	hcGAS lum
CC1=CC(C)C(C(=O)O)C(C(=O)O)C1 (configuration not stated)	43*	-6	-1
CCCN=Cc1c(-c2ccccc2)[nH]n(-c2nc3ccccc3s2)c1=O	2	-2	54*
Nc1c2ccccc2nc2ccccc12	2	.	72*
Cc1cc(-c2c(-c3ccccc3)ncn2CCN2CCCC(CO)C2)n[nH]1 (configuration not stated)	14	.	4
C=CCN1C(=O)C(Cc2ccc(OC)cc2)S/C1=N/N=C\c1cccs1 (configuration not stated)	88*	-5	1
O=C(c1ccc(C(F)(F)F)[nH]c1=O)N1CCOC(COc2cccc(C(F)(F)F)c2)C1 (configuration not stated)	5	-5	-4
